This is a sample that favours compounds with a hit; in the whole collection about 20% have one here.
Shiga inhibitor: blocks Shiga toxin action in Vero cells; Vero cells, Shiga toxin protein synthesis inhibition reporter; inhibition, % at 38.7 µM; hit rate 9.2% among 290,000; AID 2315; in the data active = inhibition mostly above about 28%, no sharp cut-off; inactive = mostly below about 43%
Pf growth 48h: P. falciparum growth inhibition at 48 hours (one generation); hit rate 5.9% among 310,000; P. falciparum luciferase growth in erythrocytes, 48 h; Potency, µM (titrated, usually from 28.7 µM), usual class: inhibitors; AID 504832
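Firefly luciferase activity from engineered P. falciparum reports growth; inhibitors lower the luminescent signal. Cultures contained 2% hematocrit erythrocytes at 0.1% final parasitemia.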
HCMV antiviral: human cytomegalovirus inhibition; activity change, negative = inhibition, % at 57.5 µM; AID 1259415; hit rate 4.5% among 410,000; HFF cells, HCMV-luciferase reporter, 72 h; hits give low values; in the data active = activity change below about -60%; inconclusive = no clear call, values can overlap the other calls; inactive = above about -39%
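Screen run at 2 compound doses on HFFs infected with reporter HCMV, MOI 1 PFU/cell. Luciferase activity from cell lysates at 72 h post infection gave inhibition relative to buffer-only and Salinomycin wells.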
Pf growth 96h: P. falciparum growth inhibition at 96 hours | P. falciparum luciferase reporter growth, 96 h | Potency, µM (top dose mostly 28.7 µM), actives largely listed as inhibitors | hit rate 6.9% among 320,000
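Two parasite generations (96 h, 37 C, 5% CO2) of compound exposure in infected erythrocytes (0.05% parasitemia, 2% hematocrit). Luciferase-reporter P. falciparum; decreased luminescence indicates inhibited growth, aimed at apicoplast-acting delayed death.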
Cycloheximide cs: counter-screen hit for Shiga toxin inhibitors, cycloheximide; hit rate 12% among 300,000; max response, %; AID 2314; cell reporter, cycloheximide protein synthesis inhibition counterscreen; in the data active = max response mostly above about 13%, no sharp cut-off; inactive = mostly below about 14%; note: read at 38.3 µM for the half of the compounds with a filed dose
Large screens that a line does not name were inactive. Unless noted, calls come from the whole dose curve; as a rule, active = well fitted inhibition curve with a large enough effect; inconclusive = small, poorly fitted or top-dose-only effect, or another doubt; inactive = no such curve, though single readings can be large or run the other way.

CC1=C(C(=O)N2CCOCC2)CC(CC(=O)NCc2cccc3ccccc23)C(=O)N1Cc1ccc(C(C)(C)C)cc1 (configuration not stated)	none (no result: Shiga inhibitor, Pf growth 48h, Pf growth 96h, Cycloheximide cs)
O=C1C=CN2CCCCC2CC1 (configuration not stated)	none (no result: Shiga inhibitor, Pf growth 48h, Pf growth 96h, Cycloheximide cs)
CCOC(=O)CC(=O)CSc1nc(-c2cccnc2)cc(C)c1C#N	none
COc1ccc(C(C(=O)NC(C)(C)C)N(Cc2ccccc2)C(=O)CCC(=O)Nc2cc(C)on2)cc1 (configuration not stated)	Pf growth 48h inconclusive, HCMV antiviral -64
CCC(c1nnnn1C(C)(C)C)N1CCN(Cc2ccccc2OC)CC1 (configuration not stated)	HCMV antiviral -72
COc1ccc(NC(=O)Cn2c(=O)n(Cc3ccco3)c(=O)c3oc4ccccc4c32)cc1Cl	none (no result: Shiga inhibitor, Pf growth 48h, Pf growth 96h, Cycloheximide cs)
Cc1cc(C(=O)CSc2nn(-c3ccccc3)c(=S)s2)c(C)n1Cc1ccco1	Pf growth 48h inconclusive (no result: Pf growth 96h)
Cc1cc2oc(=O)c(CC(=O)NCCc3ccccc3)c(C)c2c2occ(C(C)(C)C)c12	none (no result: Shiga inhibitor, Pf growth 48h, Pf growth 96h, Cycloheximide cs)
COc1cc(C(=O)Nc2cc3c(cc2C)n(C)c(=O)c(=O)n3C)cc(OC)c1OC	none (no result: Shiga inhibitor, Pf growth 48h, Pf growth 96h, Cycloheximide cs)
O=C(CN1CCCCC1)Nc1nc(-c2ccccc2)cs1	Shiga inhibitor 35.0, Cycloheximide cs 34.6 (no result: Pf growth 48h, HCMV antiviral)
CCCc1cc(Nc2c(C)n(C)n(-c3ccccc3)c2=O)n2c(nc3ccccc32)c1C#N	Pf growth 48h 1.7µM
CC(C)NC(=S)NC(=O)c1ccc(Cl)cc1Cl	none
O=C(Nc1ccc(NC(=O)C2CC2)nc1)c1ccccc1F	Shiga inhibitor 79.1, Cycloheximide cs 24.2
CC(C)CCC(C(=O)O)C(C)CC(=O)Nc1ccn(-c2ccccc2)n1 (configuration not stated)	none
CC(C)N1CC(O)=C(c2nc3ccccc3[nH]2)C1=N	Shiga inhibitor 77, Cycloheximide cs 52
Cc1nnc(NCc2ccco2)c2ccccc12	none
COc1cc(C2NC(=O)NC(C)=C2C(C)=O)ccc1O (configuration not stated)	none
CC(=O)Nc1cc(C(=O)NCCN2CCN(Cc3ccccc3)CC2)ccc1Sc1ccc(C)cc1	Pf growth 48h inconclusive
O=C1c2ccccc2NC(c2cccc([N+](=O)[O-])c2)N1O (configuration not stated)	Pf growth 48h inconclusive, HCMV antiviral inconclusive, Pf growth 96h 8.3µM
CN(C)CCNS(=O)(=O)c1ccc2c3c(cccc13)C(=O)N2	none (no result: Shiga inhibitor)
Cc1ccc(C(c2nnnn2CS(=O)(=O)c2ccc(C)cc2)N2CCN(c3ncccn3)CC2)cc1 (configuration not stated)	Pf growth 48h 4.15µM, Pf growth 96h inconclusive
Cc1ccc(C(=O)C(C)OC(=O)Cn2[nH]c(=O)c3ccccc3c2=O)cc1C (configuration not stated)	none
COc1ccccc1CN1CC(C(=O)NCC2(O)CCCCC2)CCC1=O (configuration not stated)	HCMV antiviral -64 (no result: Shiga inhibitor, Pf growth 48h, Pf growth 96h, Cycloheximide cs)
CC1=NN(C(N)=S)C(=O)C1N=Nc1cccc(C(=O)O)c1 (configuration not stated)	none
COC(=O)C1C(=O)C(C(=O)/C=C/c2ccccc2)C(=O)CC1(C)C (configuration not stated)	Pf growth 48h inconclusive, HCMV antiviral -82
Fc1ccc(C(c2nnnn2C2CCCC2)N2CCc3ccccc32)cc1 (configuration not stated)	Pf growth 48h inconclusive, Pf growth 96h inconclusive
COc1ccc(OC)c(Nc2ccc(Nc3cc(OC)ccc3OC)nn2)c1	Pf growth 48h inconclusive, HCMV antiviral -86, Pf growth 96h 9.3µM
Cc1ccc(C)n1C1C(=O)N(Cc2ccc(C(C)C)cc2)c2ccc(Cl)cc21 (configuration not stated)	none (no result: Shiga inhibitor, Pf growth 48h, Pf growth 96h, Cycloheximide cs)
CNC[C@H]1OCc2cnnn2CCCC(=O)N([C@@H](C)CO)C[C@@H]1C	none (no result: Shiga inhibitor, Pf growth 48h, Pf growth 96h, Cycloheximide cs)
CCOc1ccc(C2CC(=O)n3nc(C45CC6CC(CC(C6)C4)C5)nc3S2)cc1OC (configuration not stated)	Pf growth 96h 12µM
O=C1CN(C(=O)CCCc2c[nH]c3ccccc23)c2ccccc2N1	Pf growth 48h 9.3µM (no result: Pf growth 96h)
S=C(NCc1ccco1)N1CCN(Cc2ccco2)CC1	none
COc1ccc(/C(C)=N/Nc2nc3ccccc3nc2C)cc1OC	Shiga inhibitor 57, Pf growth 96h inconclusive, Cycloheximide cs 34
O=C(NCc1ccc2c(c1)OCO2)c1ccc2c(c1)S(=O)(=O)c1ccccc1C2=O	none (no result: Shiga inhibitor, Pf growth 48h, Pf growth 96h, Cycloheximide cs)
Cc1ccc(N=C(N)N=C(N)N)cc1	Pf growth 48h 9.28µM, Pf growth 96h inconclusive
Cc1cc(C)cc(C(=O)N2CCN(Cc3ccc4c(c3)OCO4)CC2)c1	none
COc1cccc(NC(=O)CCSc2nc(-c3ccco3)cc(C(F)(F)F)n2)c1	none (no result: Shiga inhibitor, Pf growth 48h, Pf growth 96h, Cycloheximide cs)

Source: PubChem BioAssay
